# Measured values published in PubChem BioAssay AID686978 (National Center for Advancing Translational Sciences (NCATS), 2013).
# In all, about 420,000 compounds went through this assay and about 64,000 (15%) were called active. Roughly 27% stayed inconclusive and do not appear here. Only a sample is shown. Unmarked numbers belong to inactive results. Calls come from the whole dose curve; as a rule, active = well fitted inhibition curve with a large enough effect; inconclusive = small, poorly fitted or top-dose-only effect; inactive = flat fitted curve, though single readings scatter.
# Test: qHTS for Inhibitors of human tyrosyl-DNA phosphodiesterase 1 (TDP1): qHTS in cells in absence of CPT; note: nearly all actives have a fitted effect of over 55% in size
# Settings: DT40 Tdp1-/- hTDP1 cells, no CPT, ATP luminescence, 48 h; activity change, negative = growth inhibition: at 46.2 µM (top of the series)
# Procedure, shortened: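 DT40 Tdp1-/-;hTDP1 cells, no CPT (DMSO vehicle only), 400 cells/well; compounds pin-transferred; ≥48 hr, 37 °C; CellTiter-Glo 30 min RT dark, luminescence read.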
# % is set by controls: 0 for no effect and ±100 for the full control effect; potency is the fitted concentration of half-maximal effect.
SMILES,"activity change, negative = growth inhibition",Potency
Cc1nc2ccccc2c(=O)n1NC(=O)c1ccccc1,8.1%,–
NC(=O)C[C@@H]1NC(=O)CNC(=O)c2cc([N+](=O)[O-])cc(I)c2NCCC(C(N)=O)NC1=O (stereo partly specified),18.2%,–
CCOC(=O)Cc1ncccc1C(=O)Nc1ccc(OC(F)(F)F)cc1,–,14.6 µM (active)
COc1cc(C#Cc2ccc3cc(CCCO)oc(=O)c3c2)cc(OC)c1,–,1.03 µM (active)
CCOC(=O)c1ccc(NC2Nc3cc(C)nn3S2)cc1 (stereo unspecified),3%,–
OC(c1cc(Cl)cc(Cl)c1)c1ncc(-c2ccccc2C(F)(F)F)[nH]1 (stereo unspecified),-29.3%,–
Cc1cc(SCC(=O)NCCN2C(=O)CSC2=O)nc2ccccc12,-20.3%,–
CCOC(=O)C(Cc1ccccc1)NC(=O)CCC(=O)c1ccc(OC)cc1 (stereo unspecified),-4.08%,–
CCC(=O)Nc1ccc2nc(SCC(=O)N3CCc4ccccc43)sc2c1,–,10.3 µM (active)
CC[C@]12c3[nH]c4cc(CCC(=O)N(C)C)ccc4c3CCN1C(=O)[C@@H](CC(=O)NCCCn1ccnc1)C[C@@H]2C(=O)N1CCN(C(=O)C2CC2)CC1,0.652%,–
Cc1c(NC(=O)C(C)OC(=O)c2ccccc2O)c(=O)n(-c2ccccc2)n1C (stereo unspecified),-11%,–
Cc1cc(-n2cnc(-c3cn(C)nc3C)n2)no1,-0.924%,–
Cc1ccc(-c2csc(SCC(=O)Nc3cc(C)on3)n2)cc1,-27.8%,–
Cc1ccc(C(=O)NCC(=O)O)cc1S(=O)(=O)N1CCCCC1,-8.3%,–
OC(c1nc2ccc(F)cc2[nH]1)C(O)c1nc2ccc(F)cc2[nH]1 (stereo unspecified),–,inactive
N=c1oc2ccccc2cc1C(=O)N/N=C/c1ccccc1,-7.25%,–
NC(N)=NCCCc1cn(CC(=O)N2CCNCC2)nn1,8.18%,–
CCOC(=O)c1cc(=O)c2ccc(OCc3ccccc3)cc2o1,-11.2%,–
O=C(Nc1cccc2c1CCCC2)c1ccc(F)cc1,-28.2%,–
CCCC(=O)Nc1cc2nn(-c3ccccc3)nc2cc1C,-21%,–
COC(=O)c1ccc(NC(=O)c2cccc3c2C(=O)N(C2CCCCC2)C3)cc1,-3.73%,–
Cc1sc2ncn(CC(=O)NCCN(C)C)c(=O)c2c1S(=O)(=O)N1CCC(C)CC1,1.52%,–
OCCNCCCCOc1ccccc1F,-13.5%,–
COc1ccc(C)cc1NC(=O)CCS(=O)(=O)c1cccc2nonc12,-7.48%,–
CC(=O)Nc1nc(N(C)C)nc(N(C)C)n1,-5.59%,–
CN(CC(=O)NCc1ccc2c(c1)OCO2)CC(=O)Nc1ccc(F)c(F)c1F,1.96%,–

SMILES,"activity change, negative = growth inhibition",Potency
CCOc1cccc(-c2nnc(SCC(=O)NC3CC3)n2C)c1,16.9%,–
O=C(NCc1ccccn1)c1cc(-c2ccccc2Cl)on1,-4.58%,–
CCCN(Cc1cc2cccc(C)c2[nH]c1=O)S(C)(=O)=O,9.52%,–
O=C1COc2ccc(C(=O)CSc3ccc(Br)cc3)cc2N1,–,16.4 µM (active)
O=C1COc2ccc(C(=O)COC(=O)CCOc3ccccc3)cc2N1,-3.08%,–
O=C1C2(c3ccccc3)CN(CCCO)CC1(c1ccccc1)CN(CCCO)C2,-8.84%,–
CCOC(=O)c1ccc(Nc2cc(C)nc3nc(C)nn23)cc1,-1.51%,–
O=C(Nc1nnc(SCc2ccccc2Cl)s1)c1cccc([N+](=O)[O-])c1,–,inactive
COc1ccc(NC(=O)NC2CC3CCCC(C2)N3Cc2ccccc2)cc1 (stereo unspecified),-11.4%,–
O=S(=O)(Nc1ccccn1)c1cccc(S(=O)(=O)c2ccc(Cl)cc2)c1,-14%,–
CCN(CC)C(=O)[C@H]1CC(CC(=O)NCc2ccco2)C(=O)N2CCc3c([nH]c4ccccc34)[C@]12C (stereo partly specified),-17.4%,–
CCN(CC)S(=O)(=O)c1ccc2nc(CSc3nnnn3-c3ccc(O)cc3)[nH]c2c1,-27.3%,–
CCOC(=O)CSc1nnc(-c2cccc(Br)c2)o1,-1.45%,–
O=C1CCc2cc(S(=O)(=O)N3CCC(C(=O)NCc4ccccc4Cl)CC3)ccc2N1,-4.74%,–
O=C(NNC(=O)C1C2CCC(C2)C1C(=O)O)c1ccc(Cl)cc1 (stereo unspecified),-5.54%,–
CCOC(=O)c1c(-c2ccc(C)cc2)csc1/N=C(\C)C1=C(O)c2ccccc2C1=O,–,18.4 µM (active)
COc1ccc(Cc2nnc(NC(=O)Cc3cccs3)s2)cc1,-1.02%,–
CCN(CC)N=Nc1cccc(NC(C)=O)c1,–,3.26 µM (active)
COc1ccc(CCc2nnc(CCC(=O)NCc3cnn(-c4ccccc4C)c3)o2)cc1,-0.135%,–
CCCCOc1ccc(Cl)cc1CSc1nncn1N,-20.7%,–
CCN(C(=O)C1CCCN(c2nc(-c3ccc(OC)cc3)no2)C1)c1ccc(OC)cc1 (stereo unspecified),–,20.6 µM (active)
CCCNC(=O)c1cc(C2CCCCN2S(=O)(=O)c2ccc(C#N)cc2)on1 (stereo unspecified),-5.54%,–
CC(=O)Nc1cccc(-c2cc(NC=O)c3ncc(-c4ccc(F)c(Cl)c4)n3c2)c1,–,16.4 µM (active)
COC(=O)c1ccc(CN2CCC(CO)(Cc3ccc(OC)cc3)CC2)cc1,-22.6%,–
O=[N+]([O-])/C=C/c1ccc2c(ccn2Cc2ccccc2)c1,–,4.11 µM (active)
